# Screening results (PubChem)
# A selection: hits, their analogues and other compounds. The true share with any hit is near 1.6%.
# PABP FP inh – blocks human PABP binding to poly(A) RNA. fluorescence polarization. AID 2014. actives 1% (n = 290,000). P11940. calls only at 35 µM;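 note: calls also rest on retests at 20 µM and on dose response follow-up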
# eIF4H inh – inhibitors of RNA binding by human eIF4H; actives 0.94% (n = 290,000); Q15056; eIF4H fluorescence polarization binding assay; inhibition, % at 35 µM; AID 2012;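 note: calls also rest on retests at 20 µM and on dose response follow-up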
# PABP1 MLLE inh – blocks PAM2 peptide binding to the PABP1 MLLE domain. GST-MLLE / FITC-PAM2 fluorescence polarization. inhibition, % at 20 µM. actives 0.36% (n = 360,000); in the data active = inhibition above about 35%, passing the limit was not always enough;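 note: plate controls were DMSO wells with GST-MLLE for no effect and wells lacking GST-MLLE protein for full effect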
# eIF4E-4G inh – blocks eIF4E binding to eIF4G | P63073+Q04637 | actives 0.37% (n = 220,000) | inhibition, % at 21.7 µM | TR-FRET eIF4E-eIF4GI(517-606) binding, 2 h;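 active = inhibition above about 30%, limit read from the data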;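 note: 0% = full FRET control wells and 100% = background wells lacking eIF4GI fragment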
# PERK inhibitor – blocks human PERK kinase. CHO PERK-DD fusion, SEAP luminescence translation reporter. inhibition, % at 5.6 µM. actives 0.17% (n = 220,000). AID 1416;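 active = inhibition above the mean inhibition of all tested compounds plus 3 SD, set separately per screening campaign, cut at about 2.9% in these data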;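 note: PERK kinase domain activated by AP20187 dimerizer at 100 nM; 0% = DMSO with dimerizer and 100% = rapamycin at 8.4 µM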
# The depositor's hits bear a star; i = inactive; ? = inconclusive; . = no result shown; + = active, no number; [ ] = remark or other dose. Unless noted, the rule behind the calls is not given here.
SMILES,PABP FP inh,eIF4H inh,PABP1 MLLE inh,eIF4E-4G inh,PERK inhibitor
CCCCNC(=O)COC(=O)c1c2c(nc3ccccc13)CCC2,+,68*,-17,.,.
Cc1ccc(C)c(OCCC(=O)OCC(=O)Nc2ccc(N3CCOCC3)cc2)c1,.,.,-11,.,.
Cc1c(/C=N/Nc2ccc(F)cc2)c(O)n(C)c(=O)c1C#N,+,81,4,-5,0
CCc1nccn1CCC(=O)N1CCc2c([nH]c3ccccc23)C1CC(C)C (centres undefined),i,-3,4,1,-1
CCC(=O)c1ccccc1OCCCCn1cncn1,i,2,5,.,.
CSc1nc(Oc2ccc(C)cc2)cc(C(F)(F)F)n1,i,6,-1,-4,3.6*
CC(Sc1nncs1)C(=O)Nc1ccc(S(=O)(=O)Nc2ncccn2)cc1 (centres undefined),.,.,11,.,.
COc1ccc(C(NC(=O)C2CCN(Cc3ccc(Oc4ccccc4)cc3)CC2)c2ccccc2C)cn1 (centres undefined),.,.,5,.,.
COc1ccccc1N1CCN(CCN2C(=O)C3CCCCN3C2=O)CC1 (centres undefined),i,0,5,.,.
Cc1cccc(C(=O)Oc2ccc(/C=N/NC(=O)c3cc(O)cc(O)c3)cc2)c1,+,99*,1,.,.
Oc1cc(CNC2CCCCC2)c(O)cc1CNC1CCCCC1,.,.,53*,.,.
O=C(N/N=C/C=C/c1ccco1)c1cccnc1,+,64*,27,9,1
N#Cc1cc(-c2ccccc2)nn1-c1ccccc1,i,-2,22,66*[fluorescence artefact?],1
O=C(COc1ccc(Cl)cc1Cl)NN1C(=O)C2C3C=CC(C3)C2C1=O (centres undefined),i,-7,8,1,1
Cc1cc(=O)[nH]c(SCC(=O)Nc2ccc(C(=O)O)cc2)n1,i,0,47*,-2,0
O=C1c2cccc3cc([N+](=O)[O-])cc(c23)C(=O)N1/N=C/c1ccc(O)cc1O,+,91*,2,13,2
Cc1ccc(-c2c(C#N)c(N)nc3c2CCCCC3)o1,+,63*,9,-1,0
CN(Cc1ccc(Cl)s1)C(=O)CCl,i,-1,-2,0,0
C/C=C(/C)C(=O)Nc1cccc(C2=NOC3(C2)C[C@@H](C(N)=O)N(C(=O)CC(c2ccccc2)c2ccccc2)C3)c1 (some centres undefined),i,-2,-11,-2,.
CC(=O)N1CCc2c(sc(NC(=O)c3cccc(N4C(=O)CCC4=O)c3)c2C(N)=O)C1,+,57,-48,.,.
O=C1CCCC(O)=C1Sc1ccccc1C(=O)O,i,87*,9,7,0
Cc1ccc2nc3c(c(N)c2c1)CCN3C,i,7,-48,.,.
CN1CCN(C(c2ccccn2)c2cc(Cl)c3cccnc3c2O)CC1 (centres undefined),i,28,43*,4,1
O=C1CN(S(=O)(=O)c2cc(C(F)(F)F)ccc2Cl)CCN1,.,.,7,.,.
COc1ccc(C(=O)N/C(=C\c2ccco2)C(=O)NCc2cccnc2)cc1,i,61*,15,2,0
SMILES,PABP FP inh,eIF4H inh,PABP1 MLLE inh,eIF4E-4G inh,PERK inhibitor
CNC(=O)c1[nH]cnc1C(=O)N[C@@H](Cc1ccccc1)C(=O)OC(C)(C)C,+,93*,5,3,1
CCOC(=O)C(CC)Sc1nc2c(c(=O)[nH]c(=O)n2C)n1CCc1ccccc1 (centres undefined),i,1,40*,-5,-1
COc1ccc2oc(=N)c(C(=O)Nc3ccccc3Cl)cc2c1,i,-6,0,.,.
Cc1cc(C)nc(NC(=S)Nc2cccc(F)c2)c1,i,-2,32,6,-1
COc1ccc(N2C(=NC(=O)C3CCCO3)SC3CS(=O)(=O)CC32)cc1 (centres undefined),.,.,-7,.,.
CCCN(CC(=O)Nc1ccccc1OC)C(=O)c1ccc(=O)[nH]c1,i,-6,-2,.,.
CC1(C)C(C=C(Cl)Cl)C1C(=O)Nc1ccc([N+](=O)[O-])cc1 (centres undefined),i,2,.,-2,-1
Cc1cc2c(NC(=O)Nc3ccc(F)cc3)cccc2nn1,i,48,-2,2,3.4*
Cc1ccc(-c2cc(-c3ccccc3)c(C#N)c(N)n2)o1,+,?,5,27,-1
CC(=O)Nc1ccc2[nH]c3ccccc3c2c1,+,99*,-8,3,0
COc1ccc(CCNc2nc(-c3ccc(NC(C)=O)cc3)cs2)cc1OC,i,-4,2,-2,1
CCOc1cc(/C=N\Nc2ccc([N+](=O)[O-])cc2)ccc1OCC(=O)Nc1ccc(C)c(C)c1,?,?,-109,-14,1
CN(Cc1ccccc1)C(=O)c1cccc(NC(=O)Cc2ccc(NC(=O)C3CCN(C(=O)C4CCC4)CC3)cc2)c1,.,.,5,.,.
Cc1ccc(C)c(-n2c(SCC(=O)NC(C(=O)O)C(C)C)nnc2-c2cccc(Cl)c2)c1 (centres undefined),i,4,-27,1,0
CCCN1CCc2[nH]c(=S)[nH]c(=O)c2C1,i,7,47*,3,1
CC(Oc1ccc(Br)cc1)C(=O)Nc1ccc(S(=O)(=O)N(C)C2CCN(C)CC2)cc1 (centres undefined),.,.,-51,.,.
CCC(=O)OC1(C)C(=O)C2=COC(c3ccc(OC)cc3)=CC2=C(Br)C1=O (centres undefined),?,?,-25,8,.
CNc1cccccc1=S,+,101*,49*,10,0
Oc1ccc(C=Nc2ccc(N3CCOCC3)cc2)c(O)c1,i,-2,-35,5,-1
NC1=NC(=O)/C(=C\c2ccsc2)S1,i,-4,4,63*,0
CN1C(=O)/C(=C/c2ccc(-c3ccccc3[N+](=O)[O-])o2)SC1=Nc1ccc(Cl)c(C(=O)O)c1,i,78*,-50,18,0
O=Cc1ccc(-c2cccs2)s1,.,.,-5,.,.
COc1ccc(CCN2CC(C(=O)NCCc3cccnc3)CCC2=O)cc1 (centres undefined),i,-9,7,.,.
O=C(NC1=NCCS1)c1cccc2ccccc12,i,-4,-9,6,1
Cc1ccc(CNC(=O)/C=C/c2ccccc2Cl)cc1,i,3,9,4,3.0*
O=[N+]([O-])C(/C=C(/Cl)[N+](=O)[O-])=C(N1CCCCC1)N1CCCCC1,?,?,-96,1,0
CC(C)C(c1nnnn1Cc1ccccc1)N(CCCO)Cc1cc2cc3c(cc2[nH]c1=O)OCO3 (centres undefined),+,111*,28,-8,1
CCCCC1=CC2=CC(=O)C(C)(OC(=O)CC)C(=O)C2=CN1Cc1ccccc1 (centres undefined),i,36,-20,0,.
CCOC(=O)C1=NOC(COc2ccccc2C=O)C1 (centres undefined),+,6.7*,17,2,1
CCC(C)NS(=O)(=O)c1ccc(OCC(=O)NCc2ccccn2)cc1 (centres undefined),i,-17,-7,2,3.2*
